Data from PubChem BioAssay (NCATS).
Inconclusive results are not listed. The source made the active and inactive calls. Unless noted, calls come from the whole dose curve; as a rule, active = well fitted inhibition curve with a large enough effect; inconclusive = small, poorly fitted or top-dose-only effect; inactive = flat fitted curve, though single readings scatter.

Experiments:
[1] = target: Glucocorticoid receptor (Homo sapiens) (UniProt P04150); experiment: GR-GFP Redistribution (AID 450;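 active = compounds whose dose series gives a full or clear partial fitted curve of increased nuclear translocation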; note: potency is the fitted concentration of half-maximal effect); conditions: U2OS GR-GFP nuclear translocation, laser cytometry, 2 h
Chain of Glucocorticoid receptor (Homo sapiens) (P04150 whole entry, looked up, the tested form may be a part): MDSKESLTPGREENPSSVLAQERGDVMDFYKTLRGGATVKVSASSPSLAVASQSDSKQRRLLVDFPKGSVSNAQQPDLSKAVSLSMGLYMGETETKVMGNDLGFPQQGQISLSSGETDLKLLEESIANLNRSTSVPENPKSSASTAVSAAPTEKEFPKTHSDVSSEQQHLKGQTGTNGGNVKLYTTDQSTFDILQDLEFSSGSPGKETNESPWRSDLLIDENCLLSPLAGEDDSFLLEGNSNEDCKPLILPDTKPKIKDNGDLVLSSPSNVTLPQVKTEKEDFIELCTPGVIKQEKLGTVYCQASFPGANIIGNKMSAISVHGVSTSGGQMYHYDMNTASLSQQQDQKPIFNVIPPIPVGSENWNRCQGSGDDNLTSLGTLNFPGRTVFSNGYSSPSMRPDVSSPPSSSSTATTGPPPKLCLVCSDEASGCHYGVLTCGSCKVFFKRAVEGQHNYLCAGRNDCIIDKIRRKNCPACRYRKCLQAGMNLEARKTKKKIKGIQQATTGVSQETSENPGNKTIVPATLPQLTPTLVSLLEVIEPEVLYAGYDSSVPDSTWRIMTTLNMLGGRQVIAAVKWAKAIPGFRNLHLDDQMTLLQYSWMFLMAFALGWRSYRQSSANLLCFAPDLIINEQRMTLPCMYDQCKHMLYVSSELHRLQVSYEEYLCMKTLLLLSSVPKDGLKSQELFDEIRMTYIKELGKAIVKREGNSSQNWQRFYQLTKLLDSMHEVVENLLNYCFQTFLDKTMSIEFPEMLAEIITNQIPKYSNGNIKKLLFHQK

[2] = target: Glucocorticoid receptor (Homo sapiens) (UniProt P04150); experiment: GR-EFC Redistribution (AID 451; calls by dose curve; note: potency is the fitted concentration of half-maximal effect); conditions: CHO-K1 GR-EFC translocation, beta-gal luminescence, 2 h
How it was run: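 CHO-K1 cells expressing nuclear EA and GR-ED fragments of b-gal; compounds titrated up to 46 uM final, 2 h at 37 C. GR nuclear translocation read as complemented b-gal luminescence after 1 h RT detection.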

[3] = target: Mitogen-activated protein kinase 10 (Mus musculus) (UniProt Q61831); experiment: JNK3 AlphaScreen Assay (AID 530; active = well fitted curve in either direction with a large enough effect, not every such curve was filed as active;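 note: kinase came from lysate of stimulated human HepG2 cells; signal reports phosphorylation of biotinylated GST-cJun 1-79 at Ser73 with 10 µM ATP; series mostly up to about 57 µM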)
How it was run: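 Pre-activated (IL-1β/TNFα) JNK3 in HepG2 lysates phosphorylates biotin-GST-cJun(1-79), 10 uM ATP; anti-phospho-cJun(Ser73) AlphaScreen read at room temperature, pH 7.6 Tris buffer. Compounds pre-incubated 15 min as titrations.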

[4] = target: 3',5'-cyclic-AMP phosphodiesterase 4B (Homo sapiens) (UniProt Q07343); experiment: qHTS Assay for Inhibitors of PDE-IV (AID 607; active = well fitted activation curve with a large enough effect in the main read-out, with a control signal flat, not every such curve was filed as active)
Chain of 3',5'-cyclic-AMP phosphodiesterase 4B (Homo sapiens) (Q07343 whole entry, looked up): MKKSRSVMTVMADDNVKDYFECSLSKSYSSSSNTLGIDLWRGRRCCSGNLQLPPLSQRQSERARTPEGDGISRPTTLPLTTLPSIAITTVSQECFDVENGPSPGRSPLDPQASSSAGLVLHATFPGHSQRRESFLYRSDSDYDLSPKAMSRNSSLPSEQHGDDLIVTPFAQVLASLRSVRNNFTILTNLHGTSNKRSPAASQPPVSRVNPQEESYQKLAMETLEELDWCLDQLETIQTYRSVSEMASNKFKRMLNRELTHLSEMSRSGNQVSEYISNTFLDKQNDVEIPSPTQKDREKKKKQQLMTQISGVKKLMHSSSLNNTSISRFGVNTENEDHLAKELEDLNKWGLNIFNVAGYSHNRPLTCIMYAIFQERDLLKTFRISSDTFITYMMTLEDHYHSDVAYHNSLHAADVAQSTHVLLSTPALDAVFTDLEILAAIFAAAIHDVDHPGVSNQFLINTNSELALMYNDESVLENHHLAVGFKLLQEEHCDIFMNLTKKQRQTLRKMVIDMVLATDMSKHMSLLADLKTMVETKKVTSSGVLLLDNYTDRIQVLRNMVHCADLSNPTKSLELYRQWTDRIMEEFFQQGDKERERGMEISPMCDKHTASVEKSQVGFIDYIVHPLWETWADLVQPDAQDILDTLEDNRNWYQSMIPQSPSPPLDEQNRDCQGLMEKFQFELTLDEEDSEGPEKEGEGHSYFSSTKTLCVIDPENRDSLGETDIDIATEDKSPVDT
How it was run: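 Live HEK293 cells with a modified cyclic nucleotide-gated (CNG) channel report intracellular cAMP via membrane-potential dye fluorescence (ex 535/em 590 nm). Endogenous PDE-IV was targeted. Compounds were tested at up to 22.9 uM final; RO 20-1724 100 uM served as control.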

[5] = target: Ubiquitin carboxyl-terminal hydrolase 1 (Homo sapiens) (UniProt O94782); experiment: Inhibitors of USP1/UAF1: Pilot qHTS (AID 504865);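 note: rhodamine fluorescence freed from ubiquitin-rhodamine substrate followed over time; top concentration of the series differs between compounds; nearly all actives have a fitted effect of over 35% in size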
Chain of Ubiquitin carboxyl-terminal hydrolase 1 (Homo sapiens) (O94782 whole entry, looked up): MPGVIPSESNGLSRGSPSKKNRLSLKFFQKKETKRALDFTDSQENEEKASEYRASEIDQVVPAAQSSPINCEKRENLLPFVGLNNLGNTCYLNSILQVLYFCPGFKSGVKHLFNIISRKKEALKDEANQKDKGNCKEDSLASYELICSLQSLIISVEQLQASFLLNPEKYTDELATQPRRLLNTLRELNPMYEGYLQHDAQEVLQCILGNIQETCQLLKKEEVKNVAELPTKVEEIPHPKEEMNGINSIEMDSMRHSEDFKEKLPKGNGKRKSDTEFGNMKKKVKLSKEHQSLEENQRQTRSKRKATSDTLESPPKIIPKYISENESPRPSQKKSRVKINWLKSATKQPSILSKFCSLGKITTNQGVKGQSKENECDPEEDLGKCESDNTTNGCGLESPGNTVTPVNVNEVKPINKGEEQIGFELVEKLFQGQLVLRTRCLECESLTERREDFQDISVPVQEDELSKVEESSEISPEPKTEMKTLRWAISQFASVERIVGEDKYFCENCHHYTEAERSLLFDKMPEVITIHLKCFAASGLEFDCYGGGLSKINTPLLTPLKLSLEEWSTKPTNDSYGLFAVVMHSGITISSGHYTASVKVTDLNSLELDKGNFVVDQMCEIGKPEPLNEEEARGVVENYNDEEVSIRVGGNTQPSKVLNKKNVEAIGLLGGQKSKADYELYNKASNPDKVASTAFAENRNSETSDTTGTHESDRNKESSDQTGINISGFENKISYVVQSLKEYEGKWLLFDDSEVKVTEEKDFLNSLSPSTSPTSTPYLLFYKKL
How it was run: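 Enzyme-free wells gave the negative control, while test wells held 1nM USP1/UAF1 preincubated with compound for 15 min at room temperature. Ub-Rho at 150nM final started the reaction, and fluorescence at 480/540 nm was recorded kinetically.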

[6] = target: DNA dC->dU-editing enzyme APOBEC-3G (Homo sapiens) (UniProt Q9HC16); experiment: qHTS for inhibitors of Vif-A3G interactions: Validation (AID 588379)
Chain of DNA dC->dU-editing enzyme APOBEC-3G (Homo sapiens) (Q9HC16 whole entry, looked up): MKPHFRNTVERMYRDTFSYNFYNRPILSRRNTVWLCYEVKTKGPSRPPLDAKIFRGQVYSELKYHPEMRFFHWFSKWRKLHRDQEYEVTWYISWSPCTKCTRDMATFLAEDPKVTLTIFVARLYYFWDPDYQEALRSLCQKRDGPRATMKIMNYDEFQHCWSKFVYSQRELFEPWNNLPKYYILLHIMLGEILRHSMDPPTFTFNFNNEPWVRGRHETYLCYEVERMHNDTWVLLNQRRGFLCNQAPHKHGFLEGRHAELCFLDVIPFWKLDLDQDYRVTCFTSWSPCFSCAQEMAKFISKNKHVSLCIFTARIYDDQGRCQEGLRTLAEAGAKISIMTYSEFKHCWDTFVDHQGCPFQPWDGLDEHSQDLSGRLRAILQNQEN
How it was run: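 HeLa cells stably expressing Vif and A3G-eYFP, 700 cells/well, incubated overnight at 37 deg C, then exposed to compound overnight at 37 deg C. Inhibition of Vif-mediated degradation read as increased yellow fluorescence (Ex 488/Em 500-530) by laser-scanning cytometry.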

[7] = test system: Zika virus NS2B-NS3 protease; experiment: Primary screen GU AMC qHTS for Zika virus inhibitors (AID 1347154); note: nearly all actives have a fitted effect of over 70% in size
How it was run: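 Unlinked Zika NS2B hydrophilic domain–NS3 protease complex at 25 nM in 10 mM Tris-HCl pH 8.0, 0.01% Tween 20, with an AMC peptide substrate. Fluorescence change (340/450 nm) over 15 min at room temperature, normalized to controls, fitted to 4-parameter Hill.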

Measured: Potency

COC(=O)/C=C\C(=O)N[C@@H]1CC[C@@]2(O)[C@H]3Cc4ccc(O)c5c4[C@@]2(CCN3CC2CC2)[C@@H]1O5
inactive: [1] > 46 µM | [2] > 46 µM | [3] | [4] | [5] | [6] | [7]
